Test systems include SK-MEL-2 melanoma; EKVX NSCLC; SN12C renal; UO-31 renal; TK-10 renal; ACHN renal; A498 renal; CCRF-CEM leukemia; MOLT-4 leukemia; SR leukemia.
What all share (test): NCI-60 one-dose screen, 48 h (100 = growth as untreated, 0 = no growth, -100 = all killed)
What all share (settings): 10 µM unless noted

Compounds without any hit were thinned out: in the full panel of roughly 83,000, 20% have a hit.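 Treatment: one concentration, 48 hours, 96-well format. Scoring: percent growth, with anything below 10 considered active.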 A number with no mark means an inactive call. Calls of active or inactive are those of the source.

In the case of `COc1cc(NCC(=O)Nc2cc(Nc3ccc(C)cc3)ncn2)c(Cl)c(OC)c1Cl`, the growth in the experiment on SK-MEL-2 melanoma is 103%; in the experiment on EKVX NSCLC, 82.1%; in the experiment on SN12C renal, 88.1%; in the experiment with UO-31 renal it was 62.1%; in the experiment with TK-10 renal it was 121%; in the experiment with ACHN renal, 92.6%. Moreover, the growth in the experiment on A498 renal is 84.9%; with CCRF-CEM leukemia it was 81.8%; with MOLT-4 leukemia it was 60.8%; in the experiment with SR leukemia it was 78.9%.
Take `COc1cc(N=Nc2cc(S(=O)(=O)O)cc3cc(S(=O)(=O)O)cc(O)c23)c(C)cc1N=Nc1c(S(=O)(=O)O)cc2cc(Nc3ccccc3)ccc2c1O`: the growth with SK-MEL-2 melanoma was 103%; with EKVX NSCLC, 107%; in the experiment with SN12C renal, 103%; in the experiment with UO-31 renal, 81.3%; in the experiment with TK-10 renal, 91.1%; with ACHN renal it was 108%. The growth with A498 renal is 108%; in the experiment with CCRF-CEM leukemia, 100%; with MOLT-4 leukemia, 86.8%; in the experiment with SR leukemia, 76.5%.
Take `C[C@H]1[C@H](C)CC[C@]2(C(=O)OCCCC[P+](c3ccccc3)(c3ccccc3)c3ccccc3)CC[C@]3(C)C(=CC[C@@H]4[C@@]5(C)CC[C@H](OC(=O)C(Cl)Cl)C(C)(C)[C@@H]5CC[C@]43C)[C@H]12`: the growth in the experiment on SK-MEL-2 melanoma was -63.8% (active); with EKVX NSCLC, -35.4% (active); in the experiment with SN12C renal, -81% (active); in the experiment on UO-31 renal it was -93.9% (active); with TK-10 renal, -76.8% (active); in the experiment on ACHN renal it was -79.6% (active). For the same molecule, the growth in the experiment with A498 renal is -82% (active); with CCRF-CEM leukemia, -16.6% (active); with MOLT-4 leukemia, -49.8% (active); with SR leukemia, -49.4% (active).
In the case of `COc1ccc2[nH]c(=O)c(/C=C/C(=O)c3ccccc3OC)cc2c1`, the growth in the experiment on SK-MEL-2 melanoma is -2.52% (active); in the experiment with EKVX NSCLC, 37.8%; in the experiment with SN12C renal, 8.57% (active); in the experiment with UO-31 renal, 23.6%; in the experiment with TK-10 renal it was 42%; in the experiment with ACHN renal, 38.8%. The growth is 21.7% in the experiment with A498 renal, 7.53% (active) with CCRF-CEM leukemia, 10.9% in the experiment on MOLT-4 leukemia and 2.69% (active) with SR leukemia.
As to `CCCCCOC(=O)c1ccccc1O`, the growth in the experiment on SK-MEL-2 melanoma is 111%; in the experiment on EKVX NSCLC, 94.2%; with SN12C renal it was 105%; in the experiment with UO-31 renal, 91.2%; in the experiment with TK-10 renal, 99.5%; in the experiment on ACHN renal it was 107%. Also, the growth in the experiment on A498 renal was 102%; with CCRF-CEM leukemia it was 99.5%; in the experiment on MOLT-4 leukemia, 97%; in the experiment on SR leukemia it was 85.1%.
Regarding `O=C1NN(c2ccccc2)C(c2ccc(Cl)cc2)N2CCC[C@H]12` (stereo not given in full), the growth in the experiment on SK-MEL-2 melanoma is 107%; in the experiment with EKVX NSCLC, 94.8%; with SN12C renal it was 105%; in the experiment with UO-31 renal, 85.3%; in the experiment with TK-10 renal it was 111%; in the experiment with ACHN renal, 106%. The growth in the experiment with A498 renal was 84.5%; with CCRF-CEM leukemia it was 107%; with MOLT-4 leukemia it was 99.5%; with SR leukemia, 111%.
Consider `COc1cc(/C=C/C(=O)c2cccs2)ccc1OCc1ccc(Cl)nc1`, for which the growth in the experiment with SK-MEL-2 melanoma was 96.7%; in the experiment on EKVX NSCLC it was 94.8%; in the experiment with SN12C renal it was 81.1%; in the experiment on UO-31 renal, 57.2%; in the experiment on TK-10 renal, 111%; in the experiment on ACHN renal it was 102%. The growth in the experiment with A498 renal was 100%; in the experiment with CCRF-CEM leukemia, 61.9%; with MOLT-4 leukemia, 86.6%; in the experiment on SR leukemia, 20.5%.
For the molecule `Cc1cnc(SCc2ccc(Cl)cc2)[nH]c1=S`, the growth was 88.5% in the experiment on SK-MEL-2 melanoma; 103% with EKVX NSCLC; 103% in the experiment with SN12C renal; 93.9% in the experiment on UO-31 renal; 95.1% in the experiment on TK-10 renal; 104% in the experiment on ACHN renal. Further, the growth with A498 renal was 90.7%; in the experiment with CCRF-CEM leukemia, 106%; in the experiment on MOLT-4 leukemia, 106%; in the experiment on SR leukemia it was 89.7%.
With `COc1ccc2oc(=O)cc(-c3c(C#N)c(N)n4nc(N)c(C#N)c4c3C#N)c2c1`, the growth with SK-MEL-2 melanoma is 91.7%; with EKVX NSCLC it was 100%; in the experiment with SN12C renal, 103%; with UO-31 renal it was 94.4%; in the experiment on TK-10 renal, 90.4%; in the experiment on ACHN renal, 101%. In addition, the growth in the experiment with A498 renal was 113%; in the experiment with CCRF-CEM leukemia, 106%; with MOLT-4 leukemia it was 86%; with SR leukemia, 115%.
Take `COc1ccc(C(=O)c2cc(OC)c(OC)c(OC)c2)cc1OC(=O)C(Cl)(Cl)Cl`: the growth with SK-MEL-2 melanoma is 29.8%; in the experiment on EKVX NSCLC, 61.3%; in the experiment on SN12C renal, 30.9%; in the experiment on UO-31 renal it was 39.1%; in the experiment with TK-10 renal it was 65.6%; with ACHN renal it was 31.8%. Further, the growth with A498 renal was 46.5%; with CCRF-CEM leukemia, 8.37% (active); in the experiment on MOLT-4 leukemia, 11.8%; in the experiment on SR leukemia, 6.59% (active).
As to `COCCOCCOCc1n(Cc2ccc3ccccc3n2)c2ccccc2[n+]1Cc1ccc2ccccc2n1`, the growth is -8.51% (active) with SK-MEL-2 melanoma; 71.6% in the experiment with EKVX NSCLC; 11.4% with SN12C renal; 67.3% in the experiment on UO-31 renal; 37.6% with TK-10 renal; 97.6% in the experiment on ACHN renal. The growth is 78.1% with A498 renal, 31.6% in the experiment with CCRF-CEM leukemia, 26.3% in the experiment with MOLT-4 leukemia and 9.58% (active) in the experiment with SR leukemia.
Take `COc1ccc(C(=O)c2cc(F)c(F)c(OC)c2F)cc1OC(=O)CCl`: the growth is 25.9% with SK-MEL-2 melanoma; 73.9% in the experiment with EKVX NSCLC; 39.4% in the experiment on SN12C renal; 71.8% with UO-31 renal; 88.2% in the experiment on TK-10 renal; 59.8% with ACHN renal. In addition, the growth is 94.5% in the experiment on A498 renal, 32.8% in the experiment with CCRF-CEM leukemia, 29.6% in the experiment with MOLT-4 leukemia and 20.8% with SR leukemia.
In the case of `CN(C)C1=NCCN1`, the growth was 81.5% in the experiment with SK-MEL-2 melanoma; 103% with EKVX NSCLC; 104% in the experiment on SN12C renal; 96.2% in the experiment with UO-31 renal; 93.6% in the experiment with TK-10 renal; 111% in the experiment on ACHN renal. For the same molecule, the growth in the experiment with A498 renal is 107%; in the experiment with CCRF-CEM leukemia, 90.2%; in the experiment with MOLT-4 leukemia it was 92.6%; with SR leukemia, 108%.
`COc1ccc(-n2cc(-c3ccc(Cl)c(Cl)c3)[nH]c2=O)cc1OC`: the growth in the experiment with SK-MEL-2 melanoma is 97.7%; with EKVX NSCLC, 93.6%; in the experiment with SN12C renal it was 102%; with UO-31 renal, 95%; in the experiment on TK-10 renal, 96.6%; in the experiment on ACHN renal, 105%. Besides, the growth was 79.3% with A498 renal, 3.68% (active) with CCRF-CEM leukemia, 144% with MOLT-4 leukemia and 40.1% in the experiment with SR leukemia.

The values above are taken from PubChem BioAssay (NCI).
